# Over roughly 2,900 compounds, “NF-kB SEAP reporter activity, fold change vs agonist alone” has its median near 0.99; the highest 2% begin near 2.6. What follows is part of a selection rich in the highest values, with near analogues and random picks from the rest.
# How the values were obtained:
# RAW-Dual [1] = test: NF-kB SEAP reporter activity, fold change vs agonist alone; higher = enhanced NF-kB activity
# How it was run: (§1)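 After 50 nL of library stock was delivered by pin tool to RAW-Dual macrophages (50,000 cells/well, DMEM, 384-well plates), a PRR agonist was added 1 h later and the plates were kept at 37 °C, 5% CO2. Twenty hours later, IRF was read from supernatant by QuantiLuc luminescence and NF-κB by QuantiBlue absorbance at 620 nm. Reporter activity is stated as fold change over agonist-alone wells. Wells with IncuCyte confluency under 70% of agonist controls in both mask sets were counted as cytotoxic.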
# RAW-Dual [2] = test: NF-kB SEAP reporter activity, fold change vs agonist alone; cytotoxicity flag (confluency mask): not cytotoxic; higher = enhanced NF-kB activity
# How it was run: as §1
# RAW-Dual [3] = test: NF-kB SEAP reporter activity, fold change vs agonist alone; cytotoxicity flag (confluency mask): cytotoxic (confluency <70% of control); higher = enhanced NF-kB activity
# How it was run: as §1
# [4] = library stock concentration (final ~1000-fold dilution): 10 mM, cytotoxicity flag (confluency mask): not cytotoxic, agonist: Imiquimod (TLR7) […]
# [5] = library stock concentration (final ~1000-fold dilution): 10 mM, cytotoxicity flag (confluency mask): not cytotoxic, agonist: MPLA (TLR4) […]
# [6] = agonist: ODN 1826 (TLR9) 0.5 ug/mL
# [7] = agonist: Pam2CSK4 (TLR2/6) 0.1 ug/mL
# [8] = agonist: Pam3CSK4 (TLR2/1) 0.1 ug/mL
# [9] = library stock concentration (final ~1000-fold dilution): 2 mM, cytotoxicity flag (confluency mask): not cytotoxic, agonist: Imiquimod (TLR7) […]
# [10] = library stock concentration (final ~1000-fold dilution): 2 mM, cytotoxicity flag (confluency mask): not cytotoxic, agonist: MPLA (TLR4) […]
# [11] = library stock concentration (final ~1000-fold dilution): 10 mM, cytotoxicity flag (confluency mask): cytotoxic (confluency <70% of control), agonist: Imiquimod (TLR7) […]
# [12] = library stock concentration (final ~1000-fold dilution): 10 mM, cytotoxicity flag (confluency mask): cytotoxic (confluency <70% of control), agonist: MPLA (TLR4) […]
compound,measurement,setting,value
O=C(/C=C/N1CC2CC1CN2c1ccccn1)c1ccccc1O (stereo unspecified),NF-kB SEAP reporter activity,RAW-Dual [1]; [4],0.829
same,NF-kB SEAP reporter activity,RAW-Dual [1]; [5],1.03
O=C(/C=C/N1CC2CC1CN2c1ccccn1)c1ccccc1O (stereo unspecified) (library stock concentration (final ~1000-fold dilution): 10 mM),NF-kB SEAP reporter activity,RAW-Dual [2]; agonist: LPS (TLR4) 0.1 ug/mL,1.01
same,NF-kB SEAP reporter activity,RAW-Dual [2]; [6],0.735
same,NF-kB SEAP reporter activity,RAW-Dual [2]; [7],1.02
same,NF-kB SEAP reporter activity,RAW-Dual [2]; [8],1.39
COC(=O)C(CCSC)NC(=O)c1ccc(NCC(N)CS)cc1-c1ccccc1.Cl (stereo unspecified),NF-kB SEAP reporter activity,RAW-Dual [1]; [4],1.13
same,NF-kB SEAP reporter activity,RAW-Dual [1]; [5],1.22
COC(=O)C(CC(C)C)NC(=O)c1ccc(NCC(N)CS)cc1-c1cccc2ccccc12.O=C(O)C(F)(F)F (stereo unspecified) (library stock concentration (final ~1000-fold dilution): 10 mM),NF-kB SEAP reporter activity,RAW-Dual [2]; agonist: LPS (TLR4) 0.1 ug/mL,3.82
same,NF-kB SEAP reporter activity,RAW-Dual [2]; [6],2.38
same,NF-kB SEAP reporter activity,RAW-Dual [2]; [7],1.5
same,NF-kB SEAP reporter activity,RAW-Dual [2]; [8],2.19
CCN(CC)CCCCC(NC(=O)C(CC(C)C)NC(=O)C(C)NC(=O)C(Cc1ccccc1)NC(=O)c1ccc(C(C)(C)C)cc1)C(=O)NC(CO)C(=O)OC (stereo unspecified),NF-kB SEAP reporter activity,RAW-Dual [1]; [4],1.08
same,NF-kB SEAP reporter activity,RAW-Dual [1]; [5],0.945
CCN(CC)CCCCC(NC(=O)C(CC(C)C)NC(=O)C(C)NC(=O)C(Cc1ccccc1)NC(=O)c1ccc(C(C)(C)C)cc1)C(=O)NC(CO)C(=O)OC (stereo unspecified) (library stock concentration (final ~1000-fold dilution): 10 mM),NF-kB SEAP reporter activity,RAW-Dual [2]; agonist: LPS (TLR4) 0.1 ug/mL,0.99
same,NF-kB SEAP reporter activity,RAW-Dual [2]; [6],0.888
same,NF-kB SEAP reporter activity,RAW-Dual [2]; [7],0.898
same,NF-kB SEAP reporter activity,RAW-Dual [2]; [8],1.1
COC(=O)C(CCSC)NC(=O)c1ccc(NCC(N)CS)cc1-c1ccccc1.Cl (stereo unspecified) (library stock concentration (final ~1000-fold dilution): 10 mM),NF-kB SEAP reporter activity,RAW-Dual [2]; agonist: LPS (TLR4) 0.1 ug/mL,1.38
same,NF-kB SEAP reporter activity,RAW-Dual [2]; [6],1.56
same,NF-kB SEAP reporter activity,RAW-Dual [2]; [7],1.16
same,NF-kB SEAP reporter activity,RAW-Dual [2]; [8],0.929
COC(=O)C(CC(C)C)NC(=O)c1ccc(NCC(N)CS)cc1-c1cccc2ccccc12.O=C(O)C(F)(F)F (stereo unspecified),NF-kB SEAP reporter activity,RAW-Dual [1]; [4],1.25
same,NF-kB SEAP reporter activity,RAW-Dual [1]; [5],2.31
C=C(C)C1CCC2(C(=O)OC3OC(COC4OC(CO)C(OC5OC(C)C(O)C(O)C5O)C(O)C4O)C(O)C(O)C3O)CCC3(C)C(CCC4C5(C)CCC(OC6OCC(O)C(O)C6OC6OC(C)C(O)C(O)C6O)C(C)(CO)C5CCC43C)C12 (stereo unspecified) (library stock concentration (final ~1000-fold dilution): 2 mM),NF-kB SEAP reporter activity,RAW-Dual [2]; agonist: LPS (TLR4) 0.1 ug/mL,1
same,NF-kB SEAP reporter activity,RAW-Dual [2]; [6],1.09
same,NF-kB SEAP reporter activity,RAW-Dual [2]; [7],1.17
same,NF-kB SEAP reporter activity,RAW-Dual [2]; [8],1.16
C=C(C)C1CCC2(C(=O)OC3OC(COC4OC(CO)C(OC5OC(C)C(O)C(O)C5O)C(O)C4O)C(O)C(O)C3O)CCC3(C)C(CCC4C5(C)CCC(OC6OCC(O)C(O)C6OC6OC(C)C(O)C(O)C6O)C(C)(CO)C5CCC43C)C12 (stereo unspecified),NF-kB SEAP reporter activity,RAW-Dual [1]; [9],0.946
same,NF-kB SEAP reporter activity,RAW-Dual [1]; [10],1.07
Cn1cc(-c2cnn3c(N)c(Br)c(C4CCCNC4)nc23)cn1 (stereo unspecified) (library stock concentration (final ~1000-fold dilution): 2 mM),NF-kB SEAP reporter activity,RAW-Dual [2]; agonist: LPS (TLR4) 0.1 ug/mL,1.31
same,NF-kB SEAP reporter activity,RAW-Dual [2]; [6],1.04
same,NF-kB SEAP reporter activity,RAW-Dual [2]; [7],1.04
same,NF-kB SEAP reporter activity,RAW-Dual [2]; [8],1.19
Cn1cc(-c2cnn3c(N)c(Br)c(C4CCCNC4)nc23)cn1 (stereo unspecified),NF-kB SEAP reporter activity,RAW-Dual [1]; [9],1.09
same,NF-kB SEAP reporter activity,RAW-Dual [1]; [10],1.35
Nc1ccn(C2CCC(CO)O2)c(=O)n1 (stereo unspecified),NF-kB SEAP reporter activity,RAW-Dual [1]; [4],0.994
same,NF-kB SEAP reporter activity,RAW-Dual [1]; [5],0.981
Nc1ccn(C2CCC(CO)O2)c(=O)n1 (stereo unspecified) (library stock concentration (final ~1000-fold dilution): 10 mM),NF-kB SEAP reporter activity,RAW-Dual [2]; agonist: LPS (TLR4) 0.1 ug/mL,0.913
same,NF-kB SEAP reporter activity,RAW-Dual [2]; [6],1
same,NF-kB SEAP reporter activity,RAW-Dual [2]; [7],0.95
same,NF-kB SEAP reporter activity,RAW-Dual [2]; [8],1.15
Cn1cc(-c2ccc(S(=O)(=O)n3ccc(/C=C/C(=O)Nc4ccccc4N)c3)cc2)cn1,NF-kB SEAP reporter activity,RAW-Dual [1]; [11],1.68
same,NF-kB SEAP reporter activity,RAW-Dual [1]; [12],2.37
Nc1cc(F)ccc1NC(=O)/C=C/c1cnn(C/C=C/c2ccccc2)c1,NF-kB SEAP reporter activity,RAW-Dual [1]; [4],1.14
same,NF-kB SEAP reporter activity,RAW-Dual [1]; [5],1.2
Nc1cc(F)ccc1NC(=O)/C=C/c1cnn(C/C=C/c2ccccc2)c1 (library stock concentration (final ~1000-fold dilution): 10 mM),NF-kB SEAP reporter activity,RAW-Dual [2]; agonist: LPS (TLR4) 0.1 ug/mL,0.995
same,NF-kB SEAP reporter activity,RAW-Dual [2]; [6],1.12
same,NF-kB SEAP reporter activity,RAW-Dual [2]; [7],0.405
same,NF-kB SEAP reporter activity,RAW-Dual [2]; [8],0.419
Cn1cc(-c2ccc(S(=O)(=O)n3ccc(/C=C/C(=O)Nc4ccccc4N)c3)cc2)cn1 (library stock concentration (final ~1000-fold dilution): 10 mM),NF-kB SEAP reporter activity,RAW-Dual [3]; agonist: LPS (TLR4) 0.1 ug/mL,4.11
same,NF-kB SEAP reporter activity,RAW-Dual [3]; [6],3.13
same,NF-kB SEAP reporter activity,RAW-Dual [3]; [7],1.14
same,NF-kB SEAP reporter activity,RAW-Dual [3]; [8],2.27
COc1cc(C(=O)O)ccc1O,NF-kB SEAP reporter activity,RAW-Dual [1]; [4],0.937
same,NF-kB SEAP reporter activity,RAW-Dual [1]; [5],1.02
COc1cc(C(=O)O)ccc1O (library stock concentration (final ~1000-fold dilution): 10 mM),NF-kB SEAP reporter activity,RAW-Dual [2]; agonist: LPS (TLR4) 0.1 ug/mL,1.06
same,NF-kB SEAP reporter activity,RAW-Dual [2]; [6],1.12
same,NF-kB SEAP reporter activity,RAW-Dual [2]; [7],1.14
same,NF-kB SEAP reporter activity,RAW-Dual [2]; [8],1.16
COCCOc1nc(N)c2[nH]c(=O)n(Cc3ccc(C(=O)O)cc3)c2n1,NF-kB SEAP reporter activity,RAW-Dual [1]; [4],1.8
same,NF-kB SEAP reporter activity,RAW-Dual [1]; [5],2.54
CCCCOc1nc(N)c2c(n1)N(Cc1cccc(CN3CCCC3)c1)CC(=O)N2,NF-kB SEAP reporter activity,"RAW-Dual [1]; library stock concentration (final ~1000-fold dilution): 1 mM, cytotoxicity flag (confluency mask): not cytotoxic, agonist: Imiquimod (TLR7) […]",1.26
same,NF-kB SEAP reporter activity,"RAW-Dual [1]; library stock concentration (final ~1000-fold dilution): 1 mM, cytotoxicity flag (confluency mask): not cytotoxic, agonist: MPLA (TLR4) […]",1.91
CCCCOc1nc(N)c2c(n1)N(Cc1cccc(CN3CCCC3)c1)CC(=O)N2 (library stock concentration (final ~1000-fold dilution): 1 mM),NF-kB SEAP reporter activity,RAW-Dual [2]; agonist: LPS (TLR4) 0.1 ug/mL,2.53
same,NF-kB SEAP reporter activity,RAW-Dual [2]; [6],1.13
same,NF-kB SEAP reporter activity,RAW-Dual [2]; [7],1.17
same,NF-kB SEAP reporter activity,RAW-Dual [2]; [8],1.25
COCCOc1nc(N)c2[nH]c(=O)n(Cc3ccc(C(=O)O)cc3)c2n1 (library stock concentration (final ~1000-fold dilution): 10 mM),NF-kB SEAP reporter activity,RAW-Dual [2]; agonist: LPS (TLR4) 0.1 ug/mL,7.55
same,NF-kB SEAP reporter activity,RAW-Dual [2]; [6],2.13
same,NF-kB SEAP reporter activity,RAW-Dual [2]; [7],1.46
same,NF-kB SEAP reporter activity,RAW-Dual [2]; [8],2.77
Cc1cn(C2CC(O)C(CO)O2)c(=O)[nH]c1=O (stereo unspecified),NF-kB SEAP reporter activity,RAW-Dual [1]; [4],0.952
same,NF-kB SEAP reporter activity,RAW-Dual [1]; [5],1.03
Cc1cn(C2CC(O)C(CO)O2)c(=O)[nH]c1=O (stereo unspecified) (library stock concentration (final ~1000-fold dilution): 10 mM),NF-kB SEAP reporter activity,RAW-Dual [2]; agonist: LPS (TLR4) 0.1 ug/mL,1.16
same,NF-kB SEAP reporter activity,RAW-Dual [2]; [6],1.03
same,NF-kB SEAP reporter activity,RAW-Dual [2]; [7],1.12
same,NF-kB SEAP reporter activity,RAW-Dual [2]; [8],1.11
COCCOc1ccc2c(c1)ncn2-c1ccc2cccc(N3CCC(N)CC3)c2n1 (library stock concentration (final ~1000-fold dilution): 10 mM),NF-kB SEAP reporter activity,RAW-Dual [3]; agonist: LPS (TLR4) 0.1 ug/mL,0.593
same,NF-kB SEAP reporter activity,RAW-Dual [3]; [6],0.758
same,NF-kB SEAP reporter activity,RAW-Dual [3]; [7],0.862
same,NF-kB SEAP reporter activity,RAW-Dual [3]; [8],1.32
COCCOc1ccc2c(c1)ncn2-c1ccc2cccc(N3CCC(N)CC3)c2n1,NF-kB SEAP reporter activity,RAW-Dual [1]; [11],2.77
same,NF-kB SEAP reporter activity,RAW-Dual [1]; [12],0.871
CC1(COc2ccc3c(c2)ncn3-c2ccc3cccc(N4CCC(N)CC4)c3n2)COC1,NF-kB SEAP reporter activity,RAW-Dual [1]; [11],2.9
same,NF-kB SEAP reporter activity,RAW-Dual [1]; [12],1.43
CC1(COc2ccc3c(c2)ncn3-c2ccc3cccc(N4CCC(N)CC4)c3n2)COC1 (library stock concentration (final ~1000-fold dilution): 10 mM),NF-kB SEAP reporter activity,RAW-Dual [3]; agonist: LPS (TLR4) 0.1 ug/mL,0.769
same,NF-kB SEAP reporter activity,RAW-Dual [3]; [6],1.59
same,NF-kB SEAP reporter activity,RAW-Dual [3]; [7],1.81
same,NF-kB SEAP reporter activity,RAW-Dual [3]; [8],1.6
OCc1ccccc1OC1OC(CO)C(O)C(O)C1O (stereo unspecified) (library stock concentration (final ~1000-fold dilution): 10 mM),NF-kB SEAP reporter activity,RAW-Dual [2]; agonist: LPS (TLR4) 0.1 ug/mL,0.986
same,NF-kB SEAP reporter activity,RAW-Dual [2]; [6],1.08
same,NF-kB SEAP reporter activity,RAW-Dual [2]; [7],1.11
same,NF-kB SEAP reporter activity,RAW-Dual [2]; [8],1.19
OCc1ccccc1OC1OC(CO)C(O)C(O)C1O (stereo unspecified),NF-kB SEAP reporter activity,RAW-Dual [1]; [4],0.917
same,NF-kB SEAP reporter activity,RAW-Dual [1]; [5],1.04

# — the supplement of paper PMC10037445
